Reference: PubChem BioAssay (Tox21)
Records with an inconclusive call do not appear. Entries that show only a call come without a potency. A number with no mark means an inactive call. Calls of active or inactive are those of the source. The call rests on the fitted dose curve; in most records, active means well fitted activation curve with a large enough effect in the repeat runs; inconclusive means weak or mixed curves; inactive means flat fitted curve, though single readings scatter.

test: A CellTox Green Cytotoxicity Assay to monitor cytotoxicity in HEK293 cells - 32 hour (AID 1224881); conditions: CellTox Green fluorescence; series mostly up to 76.8 µM; further: nearly all actives have a fitted effect of over 40% in size
Source text: National Center for Advancing Translational Sciences [NCATS]
NIH Chemical Genomics Center [NCGC]
U.S. Environmental Protection Agency [EPA]
National Institutes of Environmental Health Sciences [NIEHS]
National Toxicology Program [NTP]
Cell-based models are critical for drug discovery. Determining the natural cytotoxic effects resulting from test compounds is an essential research activity. A CellTox Green Cytotoxicity Assay to monitor cytotoxicity in real time of continues cell culture during 40 hours of the compound treatment was used to screen Tox21 10K library compounds in Hek293 cells. CellTox Green Cytotoxicity Assay is a nonlytic, homogeneous, biofluorescent method to measure cytotoxicity in cell culture after experimental manipulation. The assay system uses a proprietary asymmetric cyanine dye that is excluded from viable cells but preferentially stains the dead cell's DNA. […] Viable cells produce no appreciable increases in fluorescence. Therefore, the fluorescence signal produced by the binding interaction with dead cell DNA is proportional to cytotoxicity.
The mixture of Hek293 cell suspension and reagents were dispensed at 600cells/6 ul/well in 1536-well tissue culture treated black solid bottom plates using a Multidrop dispenser. After the assay plates were incubated at a 37 C/5% CO2 incubator for 5 hours, 23 nL of compounds dissolved in DMSO, positive and negative controls was transferred to the assay plate by a pintool work station. The plates were incubated at 37 C for 40 hours. The fluorescence intensity were measured at 0h, 8h, 16h, 24h, 32h and 40h time points using ViewLux plate reader during compound treatment.
Potency means the concentration at half of the fitted maximal effect.

SMILES	Potency	cytotoxicity increase
CC1=CCCC(C)(C)C12CCC(C)O2 (stereo not given)	inactive	
CC(=O)c1cccc([N+](=O)[O-])c1	inactive	
CCCNCC(O)COc1ccccc1C(=O)CCc1ccccc1 (stereo not given)	inactive	
CC(=O)[O][Al][O]C(C)=O	inactive	
COc1ccc(-c2nc3ccc(C4=NNC(=O)CC4C)cc3[nH]2)cc1 (stereo not given)	inactive	
NCc1ccccc1Sc1ccccc1CO	inactive	
CCCCCCOC(=O)NC(=N)c1ccc(NCc2nc3cc(C(=O)N(CCC(=O)OCC)c4ccccn4)ccc3n2C)cc1	inactive	
COc1ccc(C(=O)N2CCN(CC(=O)N3CCOCC3)CC2)cc1	inactive	
COc1cc2nc(N3CCN(C(=O)C4COc5ccccc5O4)CC3)nc(N)c2cc1OC (stereo not given)	inactive	
O=C(O)C1(C(=O)Nc2ccc(Cl)cc2Cl)CC1	inactive	
COc1cc2nc(Cl)nc(N)c2cc1OC	inactive	
O=C1OC(=O)C2C3C=CC(C3)C12 (stereo not given)	inactive	
Cc1cccc(C)c1NC(=O)CN(CC(=O)O)CC(=O)O	inactive	
CCCCCCCCCOS(=O)(=O)O	inactive	
COc1cc(Cl)c(OC)cc1N	inactive	
C=C(C)C(=O)OCC	inactive	
Cc1oc2c(NC(=O)c3c(Cl)cccc3Cl)cccc2c1C(C)(C)O	inactive	
CCC(CC)Nc1ccc(C)c(C)c1	inactive	
C=C(C)C(=O)OCCO	inactive	
CC[N+]1(CC)CCC(=C(c2ccccc2)c2ccccc2)C1C (stereo not given)	inactive	

SMILES	Potency	cytotoxicity increase
Nc1ccc([N+](=O)[O-])c(C(F)(F)F)c1	inactive	
Nc1c(CC(=O)O)cccc1C(=O)c1ccc(Br)cc1	inactive	
CCn1cc(C(=O)O)c(=O)c2cnc(N3CCNCC3)nc21	inactive	
O[C@@H](COc1cccc2ncccc12)CN1CCN(C2c3ccccc3[C@@H]3[C@H](c4ccccc42)C3(F)F)CC1 (stereo not given in full)	inactive	
CC(C)Nc1ccc(NC(C)C)c2c1C(=O)c1ccccc1C2=O	25.5 µM (active)	
NCC(=O)O		1.64% [at 15.8 µM]
CCOC(=O)C(O)c1ccccc1 (stereo not given)	inactive	
CCCCC/C=C\C/C=C\CCCCCCCC(=O)NC(C)c1ccccc1 (stereo not given)	inactive	
O=C(O)CC(=O)C(=O)O	inactive	
CO[C@@H]1[C@H](OC(=O)/C=C/C=C/C=C/C=C/C(=O)O)CC[C@]2(CO2)[C@H]1[C@@]1(C)O[C@@H]1CC=C(C)C	inactive	
CC(=O)c1ccc2c(c1)N(CCCN1CCC(CCO)CC1)c1ccccc1S2	23.9 µM (active)	
CCCCCCCCCCCCN1CCCCCC1=O	inactive	
O=CC1CC=CCC1 (stereo not given)	inactive	
CCOC(=O)C(F)(F)F	inactive	
CCN(CC)c1ccc2c(-c3ccccc3C(=O)O)c3ccc(=[N+](CC)CC)cc-3oc2c1	24.5 µM (active)	
O=S(c1cc(Cl)cc(Cl)c1O)c1cc(Cl)cc(Cl)c1O	inactive	
CCOC(=O)c1cccnc1	inactive	
Cc1ccc(N=Nc2c(O)c(C(=O)O)cc3ccccc23)c(S(=O)(=O)O)c1	inactive	
NC(=O)C(c1ccccc1)(c1ccccc1)[C@@H]1CCN(CCc2ccc3c(c2)CCO3)C1	21.3 µM (active)	
CCNc1cc(O)ccc1C	34.3 µM (active)	
